# PubChem BioAssay
# Activity calls are given as the source filed them.
# Experiments:
# [1] = small molecules captured by biotinylated probe aFSTL3 – biochemical, small-molecule microarray, fluorescence 635/667, stem cell growth factor project, primary screen (AID 1064); conditions: higher = more signal;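 also: measures binding of the biotinylated anti-FSTL3 antibody to printed compounds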
# [2] = binders from COS7 lysate, DM2A8 probe, primary screen, torsin A project, cell lysate, small-molecule microarray, fluorescence 635/667 (AID 1065); conditions: higher = more signal, COS7 lysate expressing mutant human TOR1A
# [3] = small molecules captured by biotinylated probe aFGF2 – biochemical, small-molecule microarray, fluorescence 635/667, stem cell growth factor project, primary screen (AID 1067); conditions: higher = more signal;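 also: measures binding of biotinylated aFGF2 protein to printed compounds on slides; z-score merges feature fluorescence and signal-to-noise across triplicate slides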
# [4] = small molecules captured by biotinylated probe aFGF10 – biochemical, small-molecule microarray, fluorescence 635/667, stem cell growth factor project, primary screen (AID 1071); conditions: higher = more signal;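 also: score merges 667 nm spot intensity and signal to noise from triplicate slides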
# [5] = molecular target: Neurogenic locus notch homolog protein 2 (Homo sapiens) (UniProt Q04721); assay: small molecules binding Notch2 protein – biochemical, small-molecule microarray, 635 nm fluorescence, stem cell growth factors, primary screen (AID 1073); conditions: higher = more signal
# Sequence of Neurogenic locus notch homolog protein 2 (Homo sapiens) (Q04721 whole entry, looked up, canonical isoform): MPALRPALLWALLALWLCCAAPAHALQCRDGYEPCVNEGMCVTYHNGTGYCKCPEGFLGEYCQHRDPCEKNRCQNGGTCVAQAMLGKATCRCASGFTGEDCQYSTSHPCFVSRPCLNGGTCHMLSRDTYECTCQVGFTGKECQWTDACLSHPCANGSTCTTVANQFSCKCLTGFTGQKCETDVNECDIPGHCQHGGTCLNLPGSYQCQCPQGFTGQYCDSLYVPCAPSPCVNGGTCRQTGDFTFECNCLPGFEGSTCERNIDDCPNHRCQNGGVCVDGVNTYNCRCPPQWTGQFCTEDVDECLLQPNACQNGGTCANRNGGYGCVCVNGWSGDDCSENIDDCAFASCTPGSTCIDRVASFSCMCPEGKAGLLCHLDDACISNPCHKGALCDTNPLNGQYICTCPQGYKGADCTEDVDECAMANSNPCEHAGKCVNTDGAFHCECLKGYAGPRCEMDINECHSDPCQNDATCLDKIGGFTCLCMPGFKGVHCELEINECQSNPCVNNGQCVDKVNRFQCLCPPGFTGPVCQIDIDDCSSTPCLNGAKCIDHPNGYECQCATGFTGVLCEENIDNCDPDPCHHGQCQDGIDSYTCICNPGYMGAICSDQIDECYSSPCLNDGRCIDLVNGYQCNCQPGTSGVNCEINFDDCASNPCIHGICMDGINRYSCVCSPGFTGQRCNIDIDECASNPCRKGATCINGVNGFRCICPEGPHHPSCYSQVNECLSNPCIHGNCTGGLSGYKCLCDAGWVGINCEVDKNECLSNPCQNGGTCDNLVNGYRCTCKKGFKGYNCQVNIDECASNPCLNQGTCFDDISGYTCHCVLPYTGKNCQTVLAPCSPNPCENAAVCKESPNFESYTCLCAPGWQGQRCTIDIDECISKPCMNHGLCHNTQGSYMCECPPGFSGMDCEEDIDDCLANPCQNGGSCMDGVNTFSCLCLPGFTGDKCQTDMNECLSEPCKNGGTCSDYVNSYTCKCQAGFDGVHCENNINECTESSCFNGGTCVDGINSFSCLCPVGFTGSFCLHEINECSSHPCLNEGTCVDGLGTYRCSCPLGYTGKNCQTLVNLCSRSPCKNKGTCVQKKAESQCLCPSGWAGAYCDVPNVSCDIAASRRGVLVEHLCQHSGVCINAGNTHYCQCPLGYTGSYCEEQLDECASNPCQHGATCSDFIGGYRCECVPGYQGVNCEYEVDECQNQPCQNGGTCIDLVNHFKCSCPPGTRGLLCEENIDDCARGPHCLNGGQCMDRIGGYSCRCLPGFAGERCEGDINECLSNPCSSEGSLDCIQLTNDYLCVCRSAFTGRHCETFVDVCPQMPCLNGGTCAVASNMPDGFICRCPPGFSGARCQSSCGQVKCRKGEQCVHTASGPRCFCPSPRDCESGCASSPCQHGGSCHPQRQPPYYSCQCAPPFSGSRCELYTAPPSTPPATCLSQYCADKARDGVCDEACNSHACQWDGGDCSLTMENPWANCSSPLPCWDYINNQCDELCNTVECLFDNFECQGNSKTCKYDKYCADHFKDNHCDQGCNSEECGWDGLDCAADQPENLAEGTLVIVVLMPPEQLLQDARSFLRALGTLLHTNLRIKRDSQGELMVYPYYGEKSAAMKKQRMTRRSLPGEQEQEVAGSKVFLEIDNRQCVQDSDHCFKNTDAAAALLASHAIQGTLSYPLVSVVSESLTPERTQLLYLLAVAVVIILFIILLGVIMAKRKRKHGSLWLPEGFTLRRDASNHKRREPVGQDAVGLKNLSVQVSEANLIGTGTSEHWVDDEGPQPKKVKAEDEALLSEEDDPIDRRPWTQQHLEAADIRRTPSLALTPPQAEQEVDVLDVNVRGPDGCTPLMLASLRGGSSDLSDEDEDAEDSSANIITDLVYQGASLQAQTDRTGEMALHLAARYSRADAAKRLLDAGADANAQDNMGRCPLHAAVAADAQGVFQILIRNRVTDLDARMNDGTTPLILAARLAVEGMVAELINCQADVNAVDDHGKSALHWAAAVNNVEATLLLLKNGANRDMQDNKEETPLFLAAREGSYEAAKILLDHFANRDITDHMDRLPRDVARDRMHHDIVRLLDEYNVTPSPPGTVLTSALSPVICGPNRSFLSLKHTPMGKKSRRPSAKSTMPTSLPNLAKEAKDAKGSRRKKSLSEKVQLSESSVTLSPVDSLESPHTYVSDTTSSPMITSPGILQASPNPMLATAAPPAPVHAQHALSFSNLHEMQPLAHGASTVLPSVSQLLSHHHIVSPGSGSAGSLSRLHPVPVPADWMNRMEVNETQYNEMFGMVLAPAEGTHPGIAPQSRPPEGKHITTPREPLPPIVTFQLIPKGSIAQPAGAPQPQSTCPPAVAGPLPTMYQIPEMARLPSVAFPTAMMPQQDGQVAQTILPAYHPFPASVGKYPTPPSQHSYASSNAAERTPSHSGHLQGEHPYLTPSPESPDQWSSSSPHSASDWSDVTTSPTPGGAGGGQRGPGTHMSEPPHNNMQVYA
# [6] = molecular target: Pro-neuregulin-1, membrane-bound isoform (Homo sapiens) (UniProt Q02297); assay: small molecules binding neuregulin-1 protein – biochemical, small-molecule microarray, fluorescence 635/667, psychiatric disease protein project, primary screen (AID 1075); conditions: NRG1 binding, 635 nm fluorescence, higher = more signal;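 also: score combines 667 nm spot fluorescence with signal to noise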
# [7] = system: Neuregulin-1 EGF-like domain; assay: small molecules binding NRG1 EGF domain – biochemical, small-molecule microarray, 635 nm fluorescence, primary screen (AID 1081); conditions: higher = more signal;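 also: binding of the protein to compounds printed on small-molecule microarray slides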
# [8] = FRG1 expression reporter modulators in myotubes – cell-based, C2C12 myotubes, firefly/Renilla luciferase, luminescence, FRG1 inhibition for FSHD, primary screen (AID 1084); conditions: FRG1 promoter luciferase, higher = more signal, called active from +8 up or from −8 down
# [9] = small molecules captured by biotinylated probe aFST – biochemical, small-molecule microarray, fluorescence 635/667, stem cell growth factor project, primary screen (AID 1086); conditions: higher = more signal;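 also: score merges 667 nm fluorescence with signal-to-noise of each printed compound spot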
# [10] = binders of probe aHhip on microarray, primary screen, stem cell growth factor project, biochemical, small-molecule microarray, fluorescence 635/667 (AID 1087); conditions: higher = more signal;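 also: score merges spot fluorescence at 667nm with spot signal to noise ratio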
# [11] = system: PRMT1 (protein arginine N-methyltransferase 1); assay: small molecules binding arginine methyltransferase PRMT1 – biochemical, small-molecule microarray, 635 nm fluorescence, primary screen (AID 1088); conditions: higher = more signal;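 also: binding of Prmt1 protein to compounds spotted on small-molecule microarray slides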
# [12] = growth effects on S. cerevisiae YJM789 – YJM789 clinical isolate, OD600, 24 h, basal, primary screen (AID 1089); conditions: higher = more signal, called active from +8 up or from −8 down;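 also: growth of clinical yeast isolate S. cerevisiae YJM 789 seeded 1000 cells per well; test concentration not given here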
# [13] = S. pombe growth modifiers, basal conditions – strain 972, OD600, 24 h, no modulator, primary screen (AID 1090);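 also: basal condition with compound alone and no growth modifier present; test concentration not given here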; conditions: S. pombe 972 growth, higher = more signal, called active from +8 up or from −8 down
# [14] = budding yeast growth modifiers under rapamycin – strain BY4716, OD600, 96 h, primary screen (AID 1091); also: test concentration not given here; conditions: S. cerevisiae BY4716 + rapamycin, higher = more signal, called active from +8 up or from −8 down
# [15] = molecular target: Torsin-1A-interacting protein 2 (Homo sapiens) (UniProt Q8NFQ8); assay: small molecules binding lysate-expressed LULL1 – cell lysate, human LULL1 lysate, 635/667 nm fluorescence, primary screen (AID 1092); conditions: small-molecule microarray, hLULL1 lysate binding, 635 nm fluorescence; higher = more signal;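 also: probe is lysate of COS7 cells overexpressing human LULL1; score merges per-feature 667 nm fluorescence with signal-to-noise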
# [16] = optical density change of DRC41 E. coli – strain DRC41, OD650, 24 h, E. coli filamentation project, primary screen (AID 1093);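 also: MC1000 strain lacking acrAB efflux and sulA so SOS filamentation is blocked; test concentration not given here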; conditions: E. coli DRC41 growth, higher = more signal, called active from +8 up or from −8 down
# [17] = probe aLefty2 binding to arrayed compounds – biochemical, biotinylated probe, 635/667 nm fluorescence, primary screen (AID 1094); conditions: small-molecule microarray, higher = more signal;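 also: score merges spot fluorescence near 667 nm with spot signal-to-noise ratio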
# [18] = system: Noggin (protein binding on small-molecule microarray); assay: small molecules binding Noggin protein – biochemical, 635/667 nm fluorescence, primary screen (AID 1095); conditions: 635 nm fluorescence, higher = more signal;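 also: score merges 667 nm feature fluorescence with signal to noise over triplicate slides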
# [19] = molecular target: Neurogenic locus notch homolog protein 3 (Homo sapiens) (UniProt Q9UM47); assay: small molecules binding NOTCH3 protein – biochemical, 635/667 nm fluorescence, primary screen (AID 1096); conditions: small-molecule microarray, 635 nm fluorescence, higher = more signal
# Sequence of Neurogenic locus notch homolog protein 3 (Homo sapiens) (Q9UM47 whole entry, looked up): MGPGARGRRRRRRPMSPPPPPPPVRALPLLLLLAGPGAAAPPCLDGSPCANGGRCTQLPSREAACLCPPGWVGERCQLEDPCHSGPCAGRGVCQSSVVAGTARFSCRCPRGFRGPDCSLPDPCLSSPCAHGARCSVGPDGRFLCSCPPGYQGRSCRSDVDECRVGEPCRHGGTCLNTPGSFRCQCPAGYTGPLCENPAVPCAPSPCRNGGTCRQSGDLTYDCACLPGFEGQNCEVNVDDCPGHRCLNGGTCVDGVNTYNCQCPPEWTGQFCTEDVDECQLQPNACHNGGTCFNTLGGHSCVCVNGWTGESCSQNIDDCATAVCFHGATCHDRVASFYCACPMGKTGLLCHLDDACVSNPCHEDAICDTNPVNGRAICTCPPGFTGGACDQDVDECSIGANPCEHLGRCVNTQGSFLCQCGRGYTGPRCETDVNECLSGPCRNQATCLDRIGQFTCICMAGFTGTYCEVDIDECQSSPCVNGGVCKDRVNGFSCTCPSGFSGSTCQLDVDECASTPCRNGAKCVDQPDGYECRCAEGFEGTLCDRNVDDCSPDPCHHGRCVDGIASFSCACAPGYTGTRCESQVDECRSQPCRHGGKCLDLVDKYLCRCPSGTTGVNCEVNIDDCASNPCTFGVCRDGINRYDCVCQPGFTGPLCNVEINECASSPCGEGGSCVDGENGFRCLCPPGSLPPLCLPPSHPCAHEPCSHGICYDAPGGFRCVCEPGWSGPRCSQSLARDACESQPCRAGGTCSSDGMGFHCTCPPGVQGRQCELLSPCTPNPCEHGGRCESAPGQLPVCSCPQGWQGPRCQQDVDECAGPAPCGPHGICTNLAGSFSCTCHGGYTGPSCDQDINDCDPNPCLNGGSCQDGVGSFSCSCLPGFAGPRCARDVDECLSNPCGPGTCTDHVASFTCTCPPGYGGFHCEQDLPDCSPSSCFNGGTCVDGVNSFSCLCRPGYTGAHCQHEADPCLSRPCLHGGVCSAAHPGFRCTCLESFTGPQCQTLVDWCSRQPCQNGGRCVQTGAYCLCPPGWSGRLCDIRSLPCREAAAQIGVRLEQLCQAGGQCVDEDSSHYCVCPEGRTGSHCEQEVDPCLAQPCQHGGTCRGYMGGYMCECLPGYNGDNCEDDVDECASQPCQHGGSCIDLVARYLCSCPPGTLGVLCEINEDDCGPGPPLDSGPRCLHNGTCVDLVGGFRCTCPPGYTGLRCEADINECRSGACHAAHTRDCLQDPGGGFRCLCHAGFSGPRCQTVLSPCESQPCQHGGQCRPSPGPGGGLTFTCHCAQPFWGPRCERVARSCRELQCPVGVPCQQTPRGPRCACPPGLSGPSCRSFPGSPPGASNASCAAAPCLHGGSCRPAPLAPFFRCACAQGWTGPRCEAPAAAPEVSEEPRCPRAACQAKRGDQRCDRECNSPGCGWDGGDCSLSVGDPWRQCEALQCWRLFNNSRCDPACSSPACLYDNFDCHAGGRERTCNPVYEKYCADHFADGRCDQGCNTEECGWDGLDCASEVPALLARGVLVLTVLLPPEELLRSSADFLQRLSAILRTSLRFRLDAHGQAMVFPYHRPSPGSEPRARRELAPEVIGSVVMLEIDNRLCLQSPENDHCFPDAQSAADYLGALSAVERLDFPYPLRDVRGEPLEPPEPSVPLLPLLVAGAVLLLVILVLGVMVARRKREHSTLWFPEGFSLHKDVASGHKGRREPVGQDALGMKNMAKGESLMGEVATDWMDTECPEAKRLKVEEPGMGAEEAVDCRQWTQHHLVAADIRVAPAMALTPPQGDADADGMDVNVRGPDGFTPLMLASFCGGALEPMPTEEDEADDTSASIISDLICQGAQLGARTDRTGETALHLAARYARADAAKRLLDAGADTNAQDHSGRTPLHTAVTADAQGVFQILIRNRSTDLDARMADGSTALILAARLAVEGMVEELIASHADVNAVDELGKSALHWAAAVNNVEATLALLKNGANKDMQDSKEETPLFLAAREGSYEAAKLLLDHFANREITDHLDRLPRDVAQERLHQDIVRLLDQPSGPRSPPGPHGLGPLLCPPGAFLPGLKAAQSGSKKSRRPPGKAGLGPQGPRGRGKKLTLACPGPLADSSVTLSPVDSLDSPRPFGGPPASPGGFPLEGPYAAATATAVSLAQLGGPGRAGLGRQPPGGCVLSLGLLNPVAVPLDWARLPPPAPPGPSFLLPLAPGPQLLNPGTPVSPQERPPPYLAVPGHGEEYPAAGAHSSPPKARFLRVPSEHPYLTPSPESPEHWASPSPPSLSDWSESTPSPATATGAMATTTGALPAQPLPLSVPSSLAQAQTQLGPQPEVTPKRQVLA
# [20] = probe aEGFR binding to arrayed compounds – biochemical, biotinylated probe, 635/667 nm fluorescence, primary screen (AID 1097); conditions: small-molecule microarray, higher = more signal;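 also: probe is a biotinylated anti-EGFR antibody binding compounds printed on slides; score combines fluorescence near 667 nm and signal to noise of each spot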
SMILES,composite z-score [1],composite z-score [2],composite z-score [3],composite z-score [4],composite z-score [5],composite z-score [6],composite z-score [7],z-score [8],composite z-score [9],composite z-score [10],composite z-score [11],z-score [12],z-score [13],z-score [14],composite z-score [15],z-score [16],composite z-score [17],composite z-score [18],composite z-score [19],composite z-score [20]
COc1ccc(CCNC(=O)[C@@H]2c3ccccc3C(=O)N(Cc3ccccc3C(F)(F)F)[C@H]2c2ccc(CO)cc2)cc1,0.114,1.02,0.0292,0.0105,-0.354,1.2,0.472,-0.646 (inactive),-0.211,-0.134,0.77,-0.0666 (inactive),0.057 (inactive),-0.0429 (inactive),2.92,0.415 (inactive),0.0258,-0.185,-0.0818,-0.216
C=CCOC(=O)[C@H]1[C@@H]2C(=O)O[C@@H](c3ccccc3)[C@@H](c3ccccc3)N2[C@@H](c2ccc(OCCOC(=O)[C@H]3C[C@H]4C(=O)N[C@@H](CCCCN(C)C)C(=O)N4[C@H]3c3ccc(O)cc3)cc2)[C@]12C(=O)Nc1ccccc12,0.27,0.91,-0.033,0.445,0.349,-0.013,1.19,0.139 (inactive),0.86,0.0524,1.54,-0.0535 (inactive),-1.03 (inactive),-0.713 (inactive),2.49,-0.296 (inactive),0.155,1.83,1.06,0.0088
O=C1C2C=CC(C(O)c3ccccn3)N(Nc3ccccc3)C2C(=O)N1c1ccccc1 (stereo not given),-0.205,-1.39,-0.105,0.356,0.177,1.65,1.03,1.29 (inactive),0.338,-0.0003,0.207,0.756 (inactive),1.41 (inactive),0.391 (inactive),2.24,-0.917 (inactive),-0.0991,-0.292,-0.254,-0.108
CC(C)C(CO)N1C(=O)[C@@H]2[C@H]3C(=O)OCC=C[C@H]3OC23C=CCN(CCN2CCOCC2)C(=O)[C@@H]13 (stereo not given in full),-0.565,-1.13,-0.166,-0.351,-0.868,0.0853,-0.428,-0.0357 (inactive),-0.525,-0.538,0.598,1.21 (inactive),0.0729 (inactive),0.759 (inactive),1.13,-0.455 (inactive),-0.25,0.521,0.583,-0.244
C=CC[C@@]1(C(=O)NCCN2CCOCC2)N=C(c2ccc(OCCCO)cc2)O[C@@H]1c1ccccc1,0.424,1.64,0.0342,0.66,0.52,0.595,1.36,0.254 (inactive),1.16,0.124,1.54,0.305 (inactive),0.132 (inactive),0.33 (inactive),3.01,0.0348 (inactive),0.0634,2.08,0.625,0.0149
C[N+](C)(C)CCCC[C@@H]1NC(=O)[C@H]2C[C@@H](C(=O)NCCCCCCN)[C@@H](c3cccc(OCCO)c3)N2C1=O,1.71,1.85,0.0852,0.765,0.791,1.14,1.49,0.029 (inactive),0.592,1.13,1.54,-0.0132 (inactive),-0.87 (inactive),-0.133 (inactive),3.06,0.27 (inactive),1.08,1.15,1.07,0.693
CCOC(=O)C1=CCC(c2cccc(Cl)c2)O1 (stereo not given),-0.267,0.491,-0.0036,0.0428,0.105,1.06,0.575,-0.242 (inactive),0.0826,-0.131,0.487,-2.79 (inactive),-0.615 (inactive),3.33 (inactive),0.744,0.558 (inactive),-0.0831,-0.0785,0.186,-0.0953
CN(C)C(=O)[C@@]1(CCC(=O)OC(C)(C)C)N=C(c2ccc(OCCCO)cc2)O[C@H]1c1ccccc1N=[N+]=[N-],0.294,1.45,0.0168,0.739,1.2,1.96,1.52,0.768 (inactive),1.79,0.245,1.54,0.82 (inactive),0.217 (inactive),0.701 (inactive),3.82,-0.0123 (inactive),0.126,1.09,1.09,0.101
O=C(O)[C@]1(CCS(=O)(=O)c2ccccc2)N=C(c2ccc(OCCCO)cc2)O[C@@H]1c1ccccc1,1.19,-0.106,0.115,-0.0267,0.506,1.13,1.05,0.694 (inactive),0.914,0.744,0.464,-0.15 (inactive),-2.3 (inactive),-0.961 (inactive),3.4,0.0201 (inactive),0.337,-0.116,-0.687,0.0021
CC(C)CCC[C@@H](C)[C@H]1CC[C@@]2(C)C3=C(CC[C@]12C)[C@@]1(C)CC[C@H](OC(=O)c2ccc(N)cc2)C(C)(C)C1CC3 (stereo not given in full),-0.219,0.481,-0.145,0.448,0.558,-0.0202,0.649,-1.35 (inactive),0.0576,-0.406,0.68,-1.77 (inactive),-1 (inactive),-0.246 (inactive),-0.0362,2.78 (inactive),-0.19,0.434,0.614,-0.0238
C=C(CCCC)/C(=C/C[C@H](OC(=O)c1ccncc1)c1ccc(CO)o1)c1cc(C(=O)OC)ccc1OC,-0.293,1.83,-0.116,0.418,0.822,1.01,1.26,-0.906 (inactive),0.381,0.0722,1.56,-0.0643 (inactive),-1.65 (inactive),-0.57 (inactive),2.12,0.171 (inactive),0.0123,1,1.13,-0.0056
COCCCNC(=O)[C@@H]1c2ccccc2C(=O)N(Cc2cc(F)cc(C(F)(F)F)c2)[C@H]1c1ccc(CO)cc1,0.211,-0.303,-0.233,-0.535,-0.984,-0.676,0.716,0.154 (inactive),-0.395,-0.134,-0.444,-0.359 (inactive),-0.555 (inactive),-0.703 (inactive),0.0519,0.526 (inactive),-0.016,-0.902,-1.26,-0.207
C=C(COC)C(=O)CC[C@H](OC(=O)c1ccccc1-c1ccccc1C(=O)O)c1ccc(OCCO)cc1,-0.249,1.42,-0.0729,0.512,-0.0342,1.09,1.11,0.552 (inactive),0.347,-0.236,1.55,-1.73 (inactive),-0.613 (inactive),-0.509 (inactive),0.75,0.802 (inactive),-0.117,1.52,0.615,-0.111
CC(C)(C)OC(=O)CC[C@@]1(C(=O)N2CCCCC2)N=C(c2ccc(OCCCO)cc2)O[C@@H]1c1ccccc1N=[N+]=[N-],0.358,0.805,0.147,1.03,1.66,1.89,1.41,-1.88 (inactive),1.34,-0.0237,1.53,-0.336 (inactive),-0.029 (inactive),-0.183 (inactive),3.49,1.11 (inactive),0.253,0.369,1.03,0.208
C=CC[C@]1(C(=O)NCC(O)CO)N=C(c2ccc(OCCCO)cc2)O[C@H]1c1ccccc1N=[N+]=[N-] (stereo not given in full),0.227,-0.444,0.0649,0.154,0.323,1.8,1.11,1.25 (inactive),0.375,0.23,1.03,-0.285 (inactive),-0.529 (inactive),-0.325 (inactive),3.31,0.346 (inactive),0.406,-0.0496,-0.0588,-0.142
C=C(CCCC)/C(=C/C[C@@H](OC(=O)c1ccncc1)c1ccccc1OCCO)c1cc(C(=O)OC)ccc1OC,-0.256,0.815,-0.0628,0.173,0.791,1.17,1.2,0.488 (inactive),-0.242,-0.0296,1.49,0.176 (inactive),-0.587 (inactive),0.259 (inactive),2.75,0.478 (inactive),-0.0154,0.987,0.754,0.0895
COc1cc(NN2C(C(O)c3ccc(I)cc3)C=CC3C(=O)N(C)C(=O)C32)cc(OC)c1OC (stereo not given),0.495,-0.363,-0.0207,0.0488,1.52,1.96,1.14,0.777 (inactive),-0.0647,-0.0237,0.0146,0.896 (inactive),0.605 (inactive),0.0514 (inactive),2.75,0.202 (inactive),0.0283,-0.131,-0.325,0.113
CC(C)N1C(=O)c2ccccc2[C@](C)(C(=O)O)[C@@H]1c1ccc(CO)cc1,0.513,-0.671,-0.0255,-0.0804,-0.663,0.752,-0.0487,0.726 (inactive),0.112,-0.0708,-0.0681,-0.0219 (inactive),-0.751 (inactive),-1.16 (inactive),1.32,-0.156 (inactive),-0.0395,-0.615,-0.356,-0.256
NCCCCCCNC(=O)[C@H]1C[C@H]2C(=O)N3CCC[C@H]3C(=O)N2[C@H]1c1ccc(O)cc1,0.185,0.533,-0.029,0.176,-0.45,1.23,1.22,-0.415 (inactive),0.0744,-0.184,1.29,-0.777 (inactive),-1.25 (inactive),-0.28 (inactive),0.991,0.181 (inactive),-0.179,1.41,0.419,0.0053
CCCC=C(CCC)[C@@H](NC(=O)Cc1ccccc1)c1ccc(C(=O)OC)cc1,1.22,-0.0985,0.254,0.536,1.13,0.807,0.606,-0.26 (inactive),0.94,3.03,0.658,0.761 (inactive),0.847 (inactive),0.762 (inactive),1.54,-0.556 (inactive),1.1,0.234,0.505,0.577
